Each structure is given as a SMILES string. Records with an inconclusive call do not appear. Calls of active or inactive are those of the source. Calls follow the shape of the dose curve; as a rule, active = well fitted inhibition curve with a large enough effect; inconclusive = small, poorly fitted or top-dose-only effect, or effect the other way; inactive = flat fitted curve, though single readings scatter.

Chain of Thyroid hormone receptor beta (Homo sapiens) (P10828 whole entry, looked up, the tested form may be a part): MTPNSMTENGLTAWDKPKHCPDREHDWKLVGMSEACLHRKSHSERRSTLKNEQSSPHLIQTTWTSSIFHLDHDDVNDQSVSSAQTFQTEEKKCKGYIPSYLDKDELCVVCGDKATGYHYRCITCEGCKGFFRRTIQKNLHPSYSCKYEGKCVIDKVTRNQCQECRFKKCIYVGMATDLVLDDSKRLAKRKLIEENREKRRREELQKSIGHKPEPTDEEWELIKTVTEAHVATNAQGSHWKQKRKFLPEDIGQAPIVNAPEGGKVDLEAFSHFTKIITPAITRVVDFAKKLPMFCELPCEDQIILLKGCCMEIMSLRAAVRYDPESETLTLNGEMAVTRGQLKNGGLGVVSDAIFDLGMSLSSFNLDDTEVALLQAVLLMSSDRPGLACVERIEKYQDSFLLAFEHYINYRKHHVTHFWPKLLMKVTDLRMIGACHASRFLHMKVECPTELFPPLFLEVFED

The assay addresses Thyroid hormone receptor beta (Homo sapiens) (UniProt P10828). The experiment in a line: Concentration Response Confirmation Assay for Inhibitors of the Interaction of Thyroid Hormone Receptor and Steroid Receptor Coregulator 2, Fluorescein Fluoroprobe. As to conditions: TRbeta LBD / fluorescein-SRC2 peptide, fluorescence polarization, 5 h; series mostly up to 92.2 µM; activity, negative = inhibition: at the top concentration. An excerpt:
NIH Molecular Libraries Probe Production Network [MLPCN] NIH Chemical Genomics Center [NCGC] MLPCN Grant: DK058080 Assay Provider: R. Kip Guy, St. Jude Children's Research Hospital NCGC Assay Overview: Thyroid receptor (TR) regulates many homeostatic processes including basal metabolism, cardiovascular function, body weight, and lipid trafficking. TR modulators are potential therapeutics for obesity and hyperlipidemias but current thyroid analogs have undesirable side effects, particularly cardiac stimulation. To identify inhibitors that specifically prevent the interaction of TR with the steroid receptor coregulator 2 (SRC2), a fluorescence polarization assay was screened (Arnold et al., 2006). This assay detects interaction of the ligand-binding domain of human TRbeta with a fluorescein labeled SRC2 peptide, corresponding to a 20 amino acid region of the nuclear receptor interaction domain. Small molecule inhibitors that block the interaction of TR and SRC2 are detected by a decrease in fluorescence polarization. This assay is a confirmation assay for AID 1469. Arnold, L. A.; Estebanez-Perpina, E.; Togashi, M.; Shelat, A.; Ocasio, C. A.; McReynolds, A. C.; Nguyen, P.; Baxter, J. D.; Fletterick, R. J.; Webb, P.; Guy, R. K. A high-throughput screening method to identify small molecule inhibitors of thyroid hormone receptor coactivator binding. Sci STKE 2006, p 13.
NCGC Assay Protocol Summary: Five uL/well 0.6 uM TRbeta and 20 nM SRC2 Fluorescein in protein buffer (20mM Tris hydrochloride, 100mM NaCl, 10% glycerol, 1mM EDTA, 0.01% NP-40, 1mM DTT, 1uM T3 and 5% DMSO) was dispensed into black solid 1536-well plates (Grenier) using a solenoid-based dispenser. Following transfer of 23 nL compound or DMSO vehicle by a pin tool, the plates were centrifuged 15 s at 1000 RPM and incubated 5 hr at ambient temperature. The plates were read by an Envision (Perkin Elmer) to detect fluorescence polarization of SRC2 Fluorescein (480 nm excitation and 535 nm emission). Data were normalized to unbound (all components except TRbeta) and bound SRC2 Fluorescein controls. In this assay, we provide % activity data for each concentration as well as potencies for the active compounds. Keywords: NIH Roadmap, MLPCN, MLI, MLSMR, qHTS, NCGC, qHTS, thyroid hormone receptor, steroid receptor coactivator, fluorescence polarization
On to `Cc1cc2c(NC(=O)Nc3ccccc3)cccc2nn1`, for which the activity, negative = inhibition was -4.49% [at 0.0112 µM] (inactive). Take `Cn1cc[nH]c1=S`: the “activity, negative = inhibition” value was 2.33% (inactive).

`Nc1cccnc1Sc1cc(Cl)c(Cl)cc1Cl`: the “activity, negative = inhibition” value is 6.55% (inactive). As for `O=C(O)/C=C/C(=O)Nc1ccc(OC(F)(F)F)cc1Br`, the Potency is 50.1 µM (active). For `CC1(C)C(N(O)C(=O)Nc2ccc(Cl)cc2)N(c2ccc(Cl)cc2)C(=O)N1CC(=O)NN` (centres undefined), the activity, negative = inhibition is -8.24% [at 11.6 µM] (inactive).

`CCCCCCN=CC1=C(O)CC(C)(C)CC1=O`: the activity, negative = inhibition was 4.31% [at 0.0112 µM] (inactive). For `CCOc1ccc(C2=Cc3cc(OC)c(OC)cc3C(=C(Cl)Cl)O2)cc1`, the “activity, negative = inhibition” value is -14.6% (inactive). As for `Oc1ccc2ccccc2c1/C=N/c1nc2c(s1)CCCC2`, the Potency is 31.6 µM (active). Consider `Cc1ccc(-c2nc(S(=O)(=O)c3ccc(F)cc3)c(SCC(=O)NCC3CCCO3)o2)cc1` (centres undefined), for which the “activity, negative = inhibition” value is -8.38% [at 46.3 µM] (inactive).
